Screens: PubChem, National Center for Advancing Translational Sciences (NCATS)
Sampled rows, rich in hits. Any-hit rate of the full collection: about 2.4%.
D2 antagonist: antagonists of human D2 dopamine receptor | hit rate 2% among 340,000 | P14416 | AID 485344 | HEK293 TREx D2 cells, calcium flux, dopamine EC80 | inhibition, % at 10 µM; in the data active = inhibition above about 30%; inactive = below that, where a call was filed
Target sequence (P14416 whole entry, looked up): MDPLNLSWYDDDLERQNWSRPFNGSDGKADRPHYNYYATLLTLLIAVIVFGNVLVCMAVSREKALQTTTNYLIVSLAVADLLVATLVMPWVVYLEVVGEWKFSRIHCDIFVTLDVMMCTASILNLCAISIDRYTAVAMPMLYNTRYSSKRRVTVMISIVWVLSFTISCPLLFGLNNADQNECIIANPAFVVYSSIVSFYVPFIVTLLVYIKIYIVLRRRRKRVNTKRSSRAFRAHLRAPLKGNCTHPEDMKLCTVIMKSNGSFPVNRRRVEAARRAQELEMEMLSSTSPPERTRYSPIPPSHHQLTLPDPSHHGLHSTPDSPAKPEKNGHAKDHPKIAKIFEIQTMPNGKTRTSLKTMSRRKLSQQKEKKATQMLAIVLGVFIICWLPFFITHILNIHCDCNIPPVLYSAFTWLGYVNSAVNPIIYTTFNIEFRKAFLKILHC
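Tetracycline-induced HEK293 T-REx cells expressing D2 force-coupled to calcium signalling were dye-loaded, exposed to compound for 180 s, then challenged with an EC80 of dopamine; calcium flux was followed kinetically for a further 180 s.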
D2 ag-1: human D2 receptor agonism in beta-arrestin assay | AID 624465 | activation, % (concentration not given with the values) | DiscoveRx PathHunter D2 beta-arrestin, luminescence, 90 min; 100% = 57 uM dopamine signal | hit rate 0.084% among 360,000; in the data active = activation above about 40%; inconclusive = between about 15% and that limit
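DiscoveRx PathHunter D2 beta-arrestin cells (2,100/well) attached overnight, then compound-stimulated 90 min at 37 C in HBSS/10 mM HEPES/0.1% Tween-20 buffer; beta-galactosidase complementation read by luminescence after 1 h at ambient temperature. Dopamine 57 uM final (EC100) as control.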
D2 ag-2: D2 dopamine receptor (human) agonism. P14416. HEK293 T-REx D2 cells, calcium flux agonist mode. activation, % at 2 µM. hit rate 0.53% among 340,000;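 active = activation over 3 SD above normal in the single-dose calcium agonist read, cut at about 30% in these data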
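In this primary screen, compounds producing a positive calcium signal within 180 s of addition to tetracycline-induced, force-coupled HEK293 Trex D2 cells are flagged; cells are dye-loaded with a no-wash calcium kit beforehand.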
D2 PAM-1: potentiates the human D2 dopamine receptor allosterically; potentiation, % (no concentration beside the values); DiscoveRx D2 beta-arrestin cells, luminescence, 90 min; 100% = 57 uM dopamine signal; P14416; hit rate 0.23% among 360,000; in the data active = potentiation above about 50%; inconclusive = mostly about 30% to 49%
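PathHunter beta-arrestin assay in DiscoveRx D2 cells. Compounds were added with an EC20 of dopamine (50 nM final) for 90 min at 37 deg C. Luminescence was read 1 h after detection reagent, with 57 uM dopamine as the EC100 control.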
D2 PAM-2: positive allosteric modulators of human D2 dopamine receptor; P14416; HEK293 T-REx D2, calcium flux, EC20 dopamine potentiation; potentiation, % at 10 µM; hit rate 0.34% among 340,000;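 active = potentiation over 3 SD above the plate norm, cut at about 30% in these data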
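Potentiation of an EC20 dopamine calcium response is measured in a force-coupled, tetracycline-inducible Hek293 Trex D2 line. Compound-only kinetic reads over 180 s flag agonists before dopamine addition.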
B2AR arrestin: agonists driving beta-arrestin recruitment to human beta2-adrenergic receptor; Potency, µM (top dose mostly 46.1 µM), actives largely listed as activators; hit rate 0.02% among 330,000; beta-arrestin recruitment to beta2AR, cell-based reporter; P07550; active = well fitted activation curve with a large enough effect; inconclusive = small, poorly fitted or top-dose-only effect; also: nearly all actives have a fitted effect of over 65% in size
A number is an active result; i = inactive; ? = inconclusive; nt = no result given.

SMILES	D2 antagonist	D2 ag-1	D2 ag-2	D2 PAM-1	D2 PAM-2	B2AR arrestin
Cn1c(SCC(=O)NNC(=O)c2ccccc2)nnc1C(F)(F)F	i	i	i	i	i	i
O=C(COC(=O)c1cc[n+]([O-])cc1)Nc1ccc(SC(F)F)cc1	31	i	i	i	i	i
Cc1coc2c1c(C)cc1oc(=O)c(CC(=O)NCCCCCC(=O)O)c(C)c12	i	i	i	i	45.6	i
Cc1ccc(-c2ocnc2C(=O)Nc2ccccc2C(=O)N2CCCC2)cc1	57	i	i	i	i	i
CCOc1ccc(N=C2NC(=O)C(CC(=O)Nc3ccccc3)S2)cc1 (stereo not drawn)	i	i	i	i	39	i
CCOC(=O)Nc1ccc2c(CN3CCC(C(=O)OC)CC3)cc(=O)oc2c1	i	i	i	i	i	i
O=C(O)c1cccc(-n2c(-c3cnccn3)n[nH]c2=S)c1	30	i	i	i	i	i
Cc1ccc(C2CC(c3ccc(Br)cc3)=NN2C(=O)CSC2=NN3CCCC(=O)N=C3S2)cc1 (stereo not drawn)	i	i	i	i	33	i
Cn1c(=O)c2c(nc(NCC3CCCO3)n2Cc2ccccc2)n(C)c1=O (stereo not drawn)	i	i	i	i	40	i
Cc1ccc(C(=O)N/N=C\C=C\c2ccccc2[N+](=O)[O-])cn1	46.8	i	i	i	i	i
N/C(Cc1ccc([N+](=O)[O-])cc1)=N\OC(=O)c1ccc(Br)o1	i	?	i	132	i	i
CC(Oc1ccc(Br)cc1)C(=O)N1CCc2ccccc21 (stereo not drawn)	i	i	i	i	i	i
Cc1cc(C)nc(N/N=C/C2=C(N3CCOCC3)C(=C\c3ccc(Cl)cc3)/CC2)n1	i	i	i	i	i	i
CCC(=O)Nc1cccc(-c2csc(-c3ccccc3)n2)c1	37.7	i	i	i	i	i
Cc1ccc(C)c(-c2nnc(NC(=O)c3ccco3)o2)c1	41	i	i	i	i	i
O=c1[nH]c(CN2CCc3ccccc32)nc2scc(-c3cccs3)c12	i	i	i	i	i	i
O=C(c1cc2c(s1)CCCC2)N1CCN(CCO)CC1	nt	i	nt	i	nt	i
COc1ccc(N2CCN(C(=O)COC(=O)c3cccc(S(=O)(=O)Nc4cccc(C)c4)c3)CC2)cc1	40	i	i	i	i	i
C[C@H](NC(=O)c1[nH]cnc1C(=O)Nc1cccc(Cl)c1)c1ccccc1	i	i	i	i	i	i
Cc1nn(C)c(C(=O)NNC(=S)NCc2ccco2)c1Cl	i	i	i	i	34	i
O=S(=O)(c1ccc(-c2csc(-c3cccnc3)n2)cc1)N1CCCCC1	37	i	i	i	i	i
Cc1ccc(C(=O)C[n+]2cc(-c3ccc(C)cc3)n3c2CCCCC3)cc1	i	i	i	i	i	i
O=C(N/N=C\c1cn[nH]c1-c1ccccc1)c1ccc([N+](=O)[O-])cc1	58	i	i	i	i	i
Cc1cccc(C)c1NC(=S)N(C)CCc1ccccn1	i	i	i	i	i	i
Cc1ccc(/C=N/Nc2ccc(F)cc2F)s1	i	?	i	i	i	i
SMILES	D2 antagonist	D2 ag-1	D2 ag-2	D2 PAM-1	D2 PAM-2	B2AR arrestin
Cc1ccc(SC[C@H](c2ccccc2)N2CCN(CCc3ccccc3)CCC2=O)cc1	40.7	i	i	i	i	i
COc1ccc(-c2ccc(-c3nnc(Cc4ccc(OC)c(OC)c4)o3)cc2)cc1	30	i	i	i	i	i
CCN(CC)c1nc(Oc2ccc(=O)[nH]n2)nc(N2CCOCC2)n1	i	i	i	i	i	i
N#CCc1ccc(NC(=O)/C=C/c2ccc([N+](=O)[O-])o2)cc1	31.9	i	i	i	i	i
O=C(C[n+]1cccc(CNC(=O)c2ccc(OC(F)F)cc2)c1)Nc1cccc(C(F)(F)F)c1	44.8	i	i	i	i	i
Cc1cc(C(=O)N2CCN(c3cccc(Cl)c3)CC2)c2c(C)nn(-c3ccccc3Cl)c2n1	nt	nt	i	nt	i	nt
CCCC(=O)N1CCc2cc(-c3nc(N)sc3C)ccc21	i	i	i	i	i	i
Oc1ccc(Nc2ccc3ccccc3c2)cc1	nt	i	nt	66.3	nt	nt
CCOC(=O)c1c(NC(=O)Nc2ccc(Cl)cc2)sc(C)c1C	36	i	i	i	i	i
CCN1CCCC1CNC(=O)c1cc(S(N)(=O)=O)ccc1OC (stereo not drawn)	nt	i	nt	i	nt	nt
Cc1ccccc1/C(N)=N/OC(=O)/C=C/c1ccccc1	i	?	i	87	i	i
CCC(=O)Nc1ccc(N/C(N)=N/c2nc(C)cc(C)n2)cc1	i	i	i	i	i	i
COc1cc2cc(CN(CCc3cccc(C)c3)C(=S)NCCCN(C)C)c(=O)[nH]c2cc1OC	i	i	i	i	i	i
O=C(NC1CCCC1)C(c1ccncc1)N(Cc1cccs1)C(=O)c1csnn1 (stereo not drawn)	36	i	i	i	i	i
O=S(=O)(Nn1cnnc1)c1ccccc1	i	i	i	i	i	i
COc1ccccc1N1CCN(Cc2ccc(-c3ccccc3[N+](=O)[O-])o2)CC1	86	i	i	i	i	i
COc1ccccc1C1CCN(Cc2cccc([N+](=O)[O-])c2)CC1	110	i	i	i	i	i
CCOC(=O)C1CCCCN1C(=O)c1cc2ccc(OC)cc2c2cc(OC)c(OC)cc12 (stereo not drawn)	nt	i	nt	i	nt	nt
Cc1nc(N2CCN(c3ccccn3)CC2)c2c(C)c(C(=O)N3CCN(c4cccc(Cl)c4)CC3)sc2n1	i	i	i	i	30.7	i
CCOC(=O)C1=C(c2ccccc2)NC(SCC(=O)Nc2ccc(C)cc2)=C(C#N)C1c1ccco1 (stereo not drawn)	55	i	i	i	i	nt
O=C(Nc1ccccc1N1CCN(C(=O)c2ccccc2)CC1)c1cc2ccccc2o1	63	i	i	i	i	i
CCOc1ccc(OCCSc2ccc(S(=O)(=O)N3CCN(C)CC3)cn2)cc1	30.3	i	i	i	i	i
O=C1CCC(C(=O)OC(C(=O)Nc2ccc([N+](=O)[O-])cc2Br)c2ccccc2)=NN1 (stereo not drawn)	i	i	i	i	i	i
CCOc1ccc(-c2nc(-c3ccccc3C)no2)cc1	52.9	nt	i	nt	nt	i
O=C1C2CCCCN2C(=O)N1CCN1CCN(c2cccc(Cl)c2)CC1 (stereo not drawn)	nt	i	nt	i	nt	nt
COc1cc(NC(=O)c2ccc3c(SCC(=O)O)c4c(nc3c2)CCC4)cc(OC)c1OC	36	i	i	i	i	i
CCn1c(CC(=O)Nc2ccccc2Cl)nnc1SCC(=O)NC1CCCC1	34	i	i	i	i	i
CCOc1cccc(N2C(=O)CC(NNC(=O)c3ccc(Br)o3)C2=O)c1 (stereo not drawn)	38	i	i	i	i	i
O=C(Nc1cccc(-n2cnnn2)c1)c1ccc(C(F)(F)F)cc1	57	i	i	i	i	i
O=C1CCC(C(=O)OC(C(=O)Nc2cc(Cl)cc(Cl)c2)c2ccccc2)=NN1 (stereo not drawn)	33.5	i	i	i	i	i
